# According to the supplement of paper PMC11732987, “Enantioselective OTUD7B fragment discovery through chemoproteomics screening and high-throughput optimisation” (Communications Chemistry, 2025):
# Values without a mark were called inactive.
# Assays:
# Test in all cases: log2 ratio of Biotin-Ahx-Ub-VS probe labelling (fragment/DMSO); higher = less target engagement (more negative = stronger competition), active = hit call of the paper (q ≤ 0.05, log2 ratio ≤ -1)
# Details in all cases: compound concentration: 200 uM; treatment time: 3 h
# USP19 = biological target: T1, USP19 (UniProt O94966)
# T1 sequence (whole entry): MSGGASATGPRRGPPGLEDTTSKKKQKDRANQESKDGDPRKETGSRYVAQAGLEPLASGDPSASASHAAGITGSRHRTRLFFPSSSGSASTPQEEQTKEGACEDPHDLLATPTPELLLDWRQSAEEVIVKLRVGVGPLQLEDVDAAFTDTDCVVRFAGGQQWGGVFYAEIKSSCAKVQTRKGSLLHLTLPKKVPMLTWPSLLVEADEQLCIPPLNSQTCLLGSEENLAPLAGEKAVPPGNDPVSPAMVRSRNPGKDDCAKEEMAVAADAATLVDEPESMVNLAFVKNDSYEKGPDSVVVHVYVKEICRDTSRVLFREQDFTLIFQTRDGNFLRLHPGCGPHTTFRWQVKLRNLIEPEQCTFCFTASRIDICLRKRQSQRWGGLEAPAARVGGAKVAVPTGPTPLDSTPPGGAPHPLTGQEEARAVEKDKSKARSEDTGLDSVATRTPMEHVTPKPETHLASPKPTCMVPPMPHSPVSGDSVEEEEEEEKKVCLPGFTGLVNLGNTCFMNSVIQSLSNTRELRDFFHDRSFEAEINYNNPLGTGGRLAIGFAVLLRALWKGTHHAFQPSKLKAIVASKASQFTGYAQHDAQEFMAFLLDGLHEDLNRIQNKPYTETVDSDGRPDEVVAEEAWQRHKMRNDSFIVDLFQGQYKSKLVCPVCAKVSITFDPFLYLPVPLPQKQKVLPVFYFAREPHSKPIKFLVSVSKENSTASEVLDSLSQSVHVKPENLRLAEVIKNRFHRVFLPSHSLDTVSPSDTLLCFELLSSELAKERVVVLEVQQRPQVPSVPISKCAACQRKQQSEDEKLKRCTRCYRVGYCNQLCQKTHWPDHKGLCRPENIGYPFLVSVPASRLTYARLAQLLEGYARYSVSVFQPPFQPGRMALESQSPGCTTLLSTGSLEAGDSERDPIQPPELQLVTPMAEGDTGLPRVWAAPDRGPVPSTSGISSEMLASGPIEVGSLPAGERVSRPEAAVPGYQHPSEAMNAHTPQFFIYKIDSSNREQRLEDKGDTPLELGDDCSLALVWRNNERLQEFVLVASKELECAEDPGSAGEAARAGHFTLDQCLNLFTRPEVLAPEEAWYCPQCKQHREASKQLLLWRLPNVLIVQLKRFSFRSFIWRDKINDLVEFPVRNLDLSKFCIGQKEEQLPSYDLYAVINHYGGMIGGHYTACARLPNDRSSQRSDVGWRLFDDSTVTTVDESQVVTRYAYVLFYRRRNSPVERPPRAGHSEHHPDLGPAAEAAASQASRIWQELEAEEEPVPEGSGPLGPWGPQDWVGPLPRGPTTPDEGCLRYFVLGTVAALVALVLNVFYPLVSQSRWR
# Method in brief: (§1)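 Labelling with Biotin-Ahx-Ub-VS (0.5 µM final, 1 h) followed a 3 h triplicate treatment of HEK293T lysate (495 µg per sample, Tris/CHAPS/IGEPAL buffer with protease inhibitors) with fragment at 200 µM or vehicle. Labelled DUBs were NeutrAvidin-enriched, digested with LysC and trypsin, and run by diaPASEF LC-MS/MS. The values, average log2 fragment/vehicle ratios by unpaired t-test, come from global-median-normalised Spectronaut label-free quantities. Proteins with ≥2 unique peptides were used.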
# USP24 = USP24 (UniProt Q9UPU5)
# Method in brief: as §1
# USP25 = biological target: T2, USP25 (UniProt Q9UHP3)
# T2 sequence (whole entry): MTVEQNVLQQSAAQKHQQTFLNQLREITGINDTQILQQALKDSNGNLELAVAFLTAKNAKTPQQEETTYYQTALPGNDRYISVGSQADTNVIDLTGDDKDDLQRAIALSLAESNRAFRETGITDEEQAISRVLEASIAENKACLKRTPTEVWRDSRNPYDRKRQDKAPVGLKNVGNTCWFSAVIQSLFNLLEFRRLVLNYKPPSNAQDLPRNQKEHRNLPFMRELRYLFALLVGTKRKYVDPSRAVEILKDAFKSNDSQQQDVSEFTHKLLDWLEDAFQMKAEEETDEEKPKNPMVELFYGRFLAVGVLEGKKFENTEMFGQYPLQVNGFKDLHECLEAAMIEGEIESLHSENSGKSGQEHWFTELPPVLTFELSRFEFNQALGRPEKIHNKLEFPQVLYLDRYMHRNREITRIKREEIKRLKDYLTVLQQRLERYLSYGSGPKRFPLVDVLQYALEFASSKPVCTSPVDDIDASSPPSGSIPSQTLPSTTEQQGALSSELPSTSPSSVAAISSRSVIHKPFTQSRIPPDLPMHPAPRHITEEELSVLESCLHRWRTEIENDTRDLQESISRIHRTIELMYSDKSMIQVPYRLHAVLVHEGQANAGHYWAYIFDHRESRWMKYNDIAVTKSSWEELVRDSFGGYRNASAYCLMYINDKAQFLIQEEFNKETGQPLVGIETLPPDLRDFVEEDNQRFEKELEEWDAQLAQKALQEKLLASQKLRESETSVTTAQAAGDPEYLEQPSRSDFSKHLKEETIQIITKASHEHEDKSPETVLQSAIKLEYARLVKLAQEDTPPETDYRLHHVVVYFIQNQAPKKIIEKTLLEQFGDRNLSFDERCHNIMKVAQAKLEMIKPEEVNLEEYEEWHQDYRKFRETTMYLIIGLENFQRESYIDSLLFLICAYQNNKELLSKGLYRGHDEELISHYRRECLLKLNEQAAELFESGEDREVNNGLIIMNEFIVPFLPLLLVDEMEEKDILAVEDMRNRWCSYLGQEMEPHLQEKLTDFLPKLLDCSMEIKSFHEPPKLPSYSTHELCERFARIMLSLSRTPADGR
# Method in brief: as §1
# USP28 = biological target: T3, USP28 (UniProt Q96RU2)
# T3 sequence (whole entry): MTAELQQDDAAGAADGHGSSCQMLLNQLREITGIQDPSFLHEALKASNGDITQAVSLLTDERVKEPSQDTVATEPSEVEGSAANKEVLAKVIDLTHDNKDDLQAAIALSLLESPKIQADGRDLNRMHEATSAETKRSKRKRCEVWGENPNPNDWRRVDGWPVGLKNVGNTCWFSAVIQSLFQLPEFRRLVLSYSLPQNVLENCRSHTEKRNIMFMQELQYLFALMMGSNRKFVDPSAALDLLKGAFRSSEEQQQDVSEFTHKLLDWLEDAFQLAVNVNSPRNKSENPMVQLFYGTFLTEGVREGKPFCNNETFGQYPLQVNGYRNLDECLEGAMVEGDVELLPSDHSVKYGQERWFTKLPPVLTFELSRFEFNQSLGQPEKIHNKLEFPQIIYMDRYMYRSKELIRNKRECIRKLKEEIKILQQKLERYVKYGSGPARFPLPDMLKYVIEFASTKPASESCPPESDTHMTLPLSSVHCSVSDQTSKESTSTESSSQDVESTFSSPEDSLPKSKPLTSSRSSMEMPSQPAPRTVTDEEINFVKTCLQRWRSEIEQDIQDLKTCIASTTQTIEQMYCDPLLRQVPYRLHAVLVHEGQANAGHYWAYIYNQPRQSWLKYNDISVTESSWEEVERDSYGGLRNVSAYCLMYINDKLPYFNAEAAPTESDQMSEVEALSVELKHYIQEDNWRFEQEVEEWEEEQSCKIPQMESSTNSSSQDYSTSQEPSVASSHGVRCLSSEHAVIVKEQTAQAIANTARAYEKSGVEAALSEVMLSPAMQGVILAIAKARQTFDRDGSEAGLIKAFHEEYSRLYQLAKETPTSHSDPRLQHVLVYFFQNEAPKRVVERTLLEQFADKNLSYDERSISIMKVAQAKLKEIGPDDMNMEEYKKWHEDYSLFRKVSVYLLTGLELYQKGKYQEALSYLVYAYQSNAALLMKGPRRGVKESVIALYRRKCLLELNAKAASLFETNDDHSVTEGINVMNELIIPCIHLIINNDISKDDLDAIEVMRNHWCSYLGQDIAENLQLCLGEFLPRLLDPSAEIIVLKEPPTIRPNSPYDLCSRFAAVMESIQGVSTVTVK
# Method in brief: as §1
# Sequence of USP24 (Q9UPU5 whole entry): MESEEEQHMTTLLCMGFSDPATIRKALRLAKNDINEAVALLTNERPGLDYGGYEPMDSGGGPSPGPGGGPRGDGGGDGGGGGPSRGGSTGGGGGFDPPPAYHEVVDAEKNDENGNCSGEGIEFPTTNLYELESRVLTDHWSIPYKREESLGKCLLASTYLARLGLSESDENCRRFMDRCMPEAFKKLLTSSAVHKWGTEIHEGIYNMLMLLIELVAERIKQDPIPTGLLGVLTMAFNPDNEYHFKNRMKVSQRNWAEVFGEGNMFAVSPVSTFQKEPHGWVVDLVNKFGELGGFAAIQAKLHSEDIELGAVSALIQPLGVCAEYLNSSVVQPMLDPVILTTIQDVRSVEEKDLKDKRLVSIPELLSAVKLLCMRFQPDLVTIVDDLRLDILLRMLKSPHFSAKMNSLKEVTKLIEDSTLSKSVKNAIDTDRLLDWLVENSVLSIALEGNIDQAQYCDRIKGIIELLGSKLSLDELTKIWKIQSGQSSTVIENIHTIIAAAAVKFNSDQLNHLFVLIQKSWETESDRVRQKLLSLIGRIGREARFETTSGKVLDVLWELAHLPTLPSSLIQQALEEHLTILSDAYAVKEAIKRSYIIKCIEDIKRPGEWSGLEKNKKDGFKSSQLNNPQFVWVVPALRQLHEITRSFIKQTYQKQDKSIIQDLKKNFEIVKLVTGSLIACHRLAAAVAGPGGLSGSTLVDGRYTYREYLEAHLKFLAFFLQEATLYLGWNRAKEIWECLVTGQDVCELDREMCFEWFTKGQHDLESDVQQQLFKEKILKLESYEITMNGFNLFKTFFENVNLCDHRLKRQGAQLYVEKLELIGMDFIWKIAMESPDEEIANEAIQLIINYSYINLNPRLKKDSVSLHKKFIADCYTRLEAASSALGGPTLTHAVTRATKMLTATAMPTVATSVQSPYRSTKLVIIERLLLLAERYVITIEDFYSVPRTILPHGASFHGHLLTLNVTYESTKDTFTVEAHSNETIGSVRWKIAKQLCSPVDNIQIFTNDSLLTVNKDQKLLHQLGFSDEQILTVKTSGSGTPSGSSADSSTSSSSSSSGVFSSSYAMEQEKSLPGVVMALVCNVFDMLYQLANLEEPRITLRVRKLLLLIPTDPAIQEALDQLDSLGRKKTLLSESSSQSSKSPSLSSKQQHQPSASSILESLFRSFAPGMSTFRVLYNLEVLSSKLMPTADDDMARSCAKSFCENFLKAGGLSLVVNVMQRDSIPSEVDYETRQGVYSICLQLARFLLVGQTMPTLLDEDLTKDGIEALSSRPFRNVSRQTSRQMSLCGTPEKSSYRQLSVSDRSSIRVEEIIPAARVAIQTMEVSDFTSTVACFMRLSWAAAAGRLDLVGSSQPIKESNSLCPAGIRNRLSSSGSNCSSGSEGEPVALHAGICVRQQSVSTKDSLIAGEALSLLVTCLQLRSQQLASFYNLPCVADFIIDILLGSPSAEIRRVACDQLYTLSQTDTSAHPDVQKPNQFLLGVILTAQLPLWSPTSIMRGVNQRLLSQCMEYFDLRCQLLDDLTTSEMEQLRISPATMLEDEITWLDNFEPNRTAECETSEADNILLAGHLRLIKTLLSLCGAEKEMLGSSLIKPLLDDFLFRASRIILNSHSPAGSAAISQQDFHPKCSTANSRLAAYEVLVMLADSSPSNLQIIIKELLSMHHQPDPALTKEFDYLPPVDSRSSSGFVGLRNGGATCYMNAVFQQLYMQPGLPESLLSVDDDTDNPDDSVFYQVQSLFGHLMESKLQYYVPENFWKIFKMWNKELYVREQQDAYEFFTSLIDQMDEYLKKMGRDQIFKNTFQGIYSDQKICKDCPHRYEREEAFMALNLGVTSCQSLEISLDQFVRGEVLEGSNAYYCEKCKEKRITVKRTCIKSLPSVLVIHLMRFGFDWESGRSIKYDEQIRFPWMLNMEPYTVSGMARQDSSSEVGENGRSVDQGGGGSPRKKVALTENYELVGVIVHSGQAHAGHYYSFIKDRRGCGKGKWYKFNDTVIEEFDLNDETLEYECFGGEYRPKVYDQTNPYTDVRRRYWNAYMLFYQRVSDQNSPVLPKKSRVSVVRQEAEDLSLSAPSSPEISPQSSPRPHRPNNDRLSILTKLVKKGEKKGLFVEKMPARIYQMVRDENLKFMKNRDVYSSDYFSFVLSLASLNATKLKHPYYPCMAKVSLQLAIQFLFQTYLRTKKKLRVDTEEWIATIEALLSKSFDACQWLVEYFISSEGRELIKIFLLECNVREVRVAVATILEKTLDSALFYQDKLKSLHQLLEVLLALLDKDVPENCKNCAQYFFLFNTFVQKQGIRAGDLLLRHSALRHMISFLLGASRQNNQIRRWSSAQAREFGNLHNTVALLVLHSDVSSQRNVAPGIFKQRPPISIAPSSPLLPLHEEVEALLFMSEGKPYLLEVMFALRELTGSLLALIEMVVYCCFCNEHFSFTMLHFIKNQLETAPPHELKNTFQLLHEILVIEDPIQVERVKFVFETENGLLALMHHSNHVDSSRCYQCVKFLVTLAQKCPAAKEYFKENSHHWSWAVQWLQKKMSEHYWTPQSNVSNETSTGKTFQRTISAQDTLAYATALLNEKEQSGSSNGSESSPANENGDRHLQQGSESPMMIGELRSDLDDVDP
structure (smiles),measurement,setting,value
Cc1n[nH]c2c1CN(C(=O)CCl)CC2,log2 ratio of Biotin-Ahx-Ub-VS probe labelling,USP19,-1.23 (active)
same,log2 ratio of Biotin-Ahx-Ub-VS probe labelling,USP24,-1.26 (active)
same,log2 ratio of Biotin-Ahx-Ub-VS probe labelling,USP25,-0.783
same,log2 ratio of Biotin-Ahx-Ub-VS probe labelling,USP28,-1.29 (active)
